From PubChem BioAssay (NCATS)
Values joined by “and” are separate entries in the source; they are usually repeats but may differ in a detail not shown here. Identical values can stand only once. Results filed as inconclusive are left out. Active and inactive are the calls of the source. Calls come from the whole dose curve; as a rule, active = well fitted inhibition curve with a large enough effect; inconclusive = small, poorly fitted or top-dose-only effect; inactive = flat fitted curve, though single readings scatter.

How the values were obtained:
[1] = Drug repurposing screens with cells derived from glioblastoma tumor samples (AID 1345199); conditions: GBM patient neurospheres viability, ATP luminescence, 48 h; note: nearly all actives have a fitted effect of over 40% in size
Procedure, shortened: (§1)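 Four patient lines of CD133+ GBM neurospheres were screened at several concentrations; hits were retested in those lines plus three slower-growing GBM lines, using 48-hour treatment and ATP-based viability.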

astro = control astrocytes; experiment: as above; conditions: viability, ATP luminescence, 48 h; series mostly up to 45.9 µM
Procedure, shortened: as §1

[2] = at 46.1 µM (top of the series), tumour line C
[3] = at 45.9 µM (top of the series), tumour line B
[4] = at 45.9 µM (top of the series), tumour line D
[5] = at 46 µM (top of the series), tumour line A
[6] = at 20 µM (top of the series), tumour line C
[7] = at 21.2 µM (top of the series), tumour line B
[8] = at 21.2 µM (top of the series), tumour line D
[9] = at 21.3 µM (top of the series), tumour line A
% is set by controls: 0 for no effect and ±100 for the full control effect; potency is the fitted concentration of half-maximal effect.

O=C(OC[C@H]1O[C@@H](OC(=O)c2cc(O)c(O)c(OC(=O)c3cc(O)c(O)c(O)c3)c2)[C@H](OC(=O)c2cc(O)c(O)c(OC(=O)c3cc(O)c(O)c(O)c3)c2)[C@@H](OC(=O)c2cc(O)c(O)c(OC(=O)c3cc(O)c(O)c(O)c3)c2)[C@@H]1OC(=O)c1cc(O)c(O)c(OC(=O)c2cc(O)c(O)c(O)c2)c1)c1cc(O)c(O)c(OC(=O)c2cc(O)c(O)c(O)c2)c1
inactive: activity, negative = cell killing [1, 2] -14.4%
active: Potency ([1]; tumour line A) 15.8 µM | Potency ([1]; tumour line B) 22.4 µM | Potency ([1]; tumour line D) 17.8 µM | Potency (astro) 2.82 µM

NC(=O)[C@@H]1CCCN1C(=O)[C@H](Cc1cnc[nH]1)NC(=O)[C@@H]1CCC(=O)N1
inactive: activity, negative = cell killing [1, 3] -8.63% | activity, negative = cell killing [1, 4] 6.97% | activity, negative = cell killing [1, 5] -26.1% | activity, negative = cell killing [1, 2] 5.62% | Potency (astro)

CC(=O)[O][Al][O]C(C)=O
inactive: activity, negative = cell killing [1, 3] -5.15% | activity, negative = cell killing [1, 4] -14.6% | activity, negative = cell killing [1, 5] -26.4% | activity, negative = cell killing [1, 2] -11.8% | Potency (astro)

CO[C@@]1(NC(=O)C2SC(=C(C(N)=O)C(=O)O)S2)C(=O)N2C(C(=O)O)=C(CSc3nnnn3C)CS[C@@H]21 (stereo not given in full)
inactive: activity, negative = cell killing [1, 6] -19.2% | activity, negative = cell killing [1, 7] -15.8% | activity, negative = cell killing [1, 8] -10.4% | activity, negative = cell killing [1, 9] -12.5% | Potency (astro)

C[C@H](N)C(=O)N[C@@H](C)P(=O)(O)O
inactive: activity, negative = cell killing [1, 3] -6.14% | activity, negative = cell killing [1, 4] -11.2% | activity, negative = cell killing [1, 5] -15.6% | activity, negative = cell killing [1, 2] -19.1% | Potency (astro)

C=Cc1c(C)c2cc3nc(cc4[nH]c(cc5nc(cc1[nH]2)C(C)=C5CCC(=O)OC)c(CCC(=O)O)c4C)[C@@]1(C)C3=CC=C(C(=O)OC)[C@H]1C(=O)OC
inactive: activity, negative = cell killing [1, 3] -5.62% | activity, negative = cell killing [1, 4] -3.48% | activity, negative = cell killing [1, 5] -5.65% | activity, negative = cell killing [1, 2] -20.1% | Potency (astro)

CCCCC(CC)CCC(CC(C)C)OS(=O)(=O)O (stereo not given)
inactive: activity, negative = cell killing [1, 3] -14.6% and -5.66% | activity, negative = cell killing [1, 4] -13.9% and 2.49% | activity, negative = cell killing [1, 5] -21.7% and -3.22% | activity, negative = cell killing [1, 2] -16.9% and 4.88% | Potency (astro)

CC(C)(O/N=C(\C(=O)N[C@@H]1C(=O)N2C(C(=O)[O-])=C(C[n+]3ccccc3)CS[C@H]12)c1csc(N)n1)C(=O)O
inactive: activity, negative = cell killing [1, 6] -8.81% | activity, negative = cell killing [1, 7] -13.9% | activity, negative = cell killing [1, 8] 1.29% | activity, negative = cell killing [1, 9] -19.8% | Potency (astro)

NC[C@H]1O[C@H](O[C@H]2[C@H](O)[C@@H](O[C@H]3O[C@H](CO)[C@@H](O)[C@H](N)[C@H]3O)[C@H](N)C[C@@H]2N)[C@H](O)[C@@H](O)[C@@H]1O
inactive: activity, negative = cell killing [1, 6] 3.71% | activity, negative = cell killing [1, 7] -14.2% | activity, negative = cell killing [1, 8] 0.603% | activity, negative = cell killing [1, 9] -23.6% | Potency (astro)

Cc1c(O)c(=O)ccn1C
inactive: activity, negative = cell killing [1, 3] -9.32% | activity, negative = cell killing [1, 4] -8.06% | activity, negative = cell killing [1, 5] -29.8% | activity, negative = cell killing [1, 2] -25.3% | Potency (astro)

NC[C@@H]1O[C@H](O[C@H]2[C@@H](O)[C@H](O[C@@H]3[C@@H](O)[C@H](N)C[C@H](N)[C@H]3O[C@H]3O[C@H](CO)[C@@H](O)[C@H](O)[C@H]3N)O[C@@H]2CO)[C@H](N)[C@@H](O)[C@@H]1O
inactive: activity, negative = cell killing [1, 3] -4.51% | activity, negative = cell killing [1, 4] -15.7% | activity, negative = cell killing [1, 5] -10.6% | activity, negative = cell killing [1, 2] -32.1% | Potency (astro)

CC1CS(=O)(=O)CCN1/N=C/c1ccc([N+](=O)[O-])o1 (stereo not given)
inactive: activity, negative = cell killing [1, 6] -27.2% | activity, negative = cell killing [1, 7] -10% | activity, negative = cell killing [1, 8] -29.2% | activity, negative = cell killing [1, 9] -23% | Potency (astro)

OCC1(CO)COC(C(Cl)(Cl)Cl)OC1
inactive: activity, negative = cell killing [1, 3] -8.7% | activity, negative = cell killing [1, 4] -7.18% | activity, negative = cell killing [1, 5] -26.1% | activity, negative = cell killing [1, 2] -4.39% | Potency (astro)

O=C1CCC(=O)N1CO
inactive: activity, negative = cell killing [1, 3] -0.626% | activity, negative = cell killing [1, 4] -0.644% | activity, negative = cell killing [1, 5] -17% | activity, negative = cell killing [1, 2] -0.827% | Potency (astro)

CO/N=C(\C(=O)N[C@@H]1C(=O)N2C(C(=O)O)=C(CSc3nnnn3C)CS[C@H]12)c1csc(N)n1
inactive: activity, negative = cell killing [1, 3] -10.5% | activity, negative = cell killing [1, 4] -9.07% | activity, negative = cell killing [1, 2] -27.1% | Potency (astro)
active: Potency ([1]; tumour line A) 11.2 µM

CC1(C)[C@@H]2CC[C@@]1(C)[C@H](OC(=O)CSC#N)C2
active: Potency ([1]; tumour line A) 35.5 µM
inactive: activity, negative = cell killing [1, 3] -7.75% | activity, negative = cell killing [1, 4] -12% | activity, negative = cell killing [1, 2] 23.1% | Potency (astro)

CC(=O)Nc1c(I)c(C(=O)N[C@H]2C(O)O[C@H](CO)[C@@H](O)[C@@H]2O)c(I)c(N(C)C(C)=O)c1I (stereo not given in full)
inactive: activity, negative = cell killing [1, 6] -5.11% | activity, negative = cell killing [1, 7] -5.7% | activity, negative = cell killing [1, 8] -16.2% | activity, negative = cell killing [1, 9] -16.4% | Potency (astro)

CCC(O)c1ccccc1 (stereo not given)
inactive: activity, negative = cell killing [1, 3] -1.17% | activity, negative = cell killing [1, 4] 0.662% | activity, negative = cell killing [1, 5] -1.63% | activity, negative = cell killing [1, 2] 4.78% | Potency (astro)

Cc1ncc(C[n+]2csc(CCOP(=O)(O)O)c2C)c(N)n1
inactive: activity, negative = cell killing [1, 3] -1.8% | activity, negative = cell killing [1, 4] -1.97% | activity, negative = cell killing [1, 5] -17% | activity, negative = cell killing [1, 2] -10.8% | Potency (astro)
